Consider 13 molecules from PubChem BioAssay.

Values joined by “and” are separate entries in the source; they are usually repeats but may differ in a detail not shown here. Equal values may be shown once. Inconclusive results are not listed. Active and inactive are the calls of the source. Unless noted, no stated cut-off is given here; in the data, active means inhibition above about 80%; inactive means the rest.

Experiment [1] is described as follows: enhancers of SMN2 over SMN1 splicing, cell-based, SMN2/SMN1 luciferase reporters (AID 1598; call rule not given here). The conditions noted are these: SMN2 vs SMN1 luciferase splicing reporter cells, at 10 µM; SMN1 luciferase ratio: measured here: SMN1 luciferase reporter average; SMN2 luciferase ratio: measured here: SMN2 luciferase reporter average, stronger effect = higher value; SMN2/SMN1 luciferase ratio: stronger effect = higher value. Background: Reporter assays use an easily measured gene product as a stand-in for the process of interest.

Experiment [2] in a line: inhibitors of Cryptococcus chitosan production, flow cytometry, Cibacron Brilliant Red staining (AID 1347148; call rule not given here;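 further: compound exposure lasted three days at 37 degrees C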). The conditions noted are these: Cryptococcus neoformans chitosan, stronger effect = lower value; at 99.1 µM unless noted. On the technique in general: In flow cytometry, cells or beads pass a laser one at a time.
Experiment [3] in a line: protection of motor neurons from glutamate death, cell-based, TUNEL DNA degradation staining, MNGlu (AID 1594; call rule not given here). The conditions noted are these: glutamate-induced death, at 1 µM, stronger effect = higher value.
The nature of experiment [4]: protection against mutant huntingtin cytotoxicity, PC12 cells, LDH release (AID 1610). The note with it: PC12 mutant huntingtin toxicity, final LDH at 4 uM, stronger effect = lower value. (Release of lactate dehydrogenase indicates damage to the cell membrane.)
The nature of experiment [5]: LFS_MB_1R medulloblastoma cell growth inhibition, synergistic combos for chromothripsis tumors, cisplatin or BGB combos (AID 1671452).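 Further: cells exposed for 96 hours before readout.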 The conditions noted are these: LFS_MB_1R medulloblastoma cells, stronger effect = higher value.
Experiment [6] can be described thus: HTB85 osteosarcoma cell growth inhibition, synergistic combos for chromothripsis tumors, BGB or cisplatin IC20 combos (AID 1671453).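 Further: cells exposed for 96 hours before readout; 0% = vehicle DMSO and 100% = high DMSO killing control.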 The conditions noted are these: HTB85 osteosarcoma cells, drug combinations, stronger effect = higher value.
Experiment [7] is described as follows: CRL2098 osteosarcoma cell growth inhibition, synergistic combos for chromothripsis tumors, BGB or cisplatin IC20 combos (AID 1671454).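 Further: cells exposed for 96 h before readout; 0% = vehicle DMSO and 100% = killing by high DMSO.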 The conditions noted are these: CRL2098 osteosarcoma cells, drug combinations, stronger effect = higher value.
Experiment [8] can be described thus: HD-MB03 medulloblastoma cell growth inhibition, synergistic combos for chromothripsis tumors, BGB or cisplatin IC20 combos (AID 1671455; in the data active means inhibition above about 83%;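 further: 0% = vehicle DMSO and 100% = high DMSO as cytotoxic control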). The note with it: HD-MB03 medulloblastoma cells, stronger effect = higher value.
The nature of experiment [9]: UWB1.289 ovarian carcinoma cell growth inhibition, synergistic combos for chromothripsis tumors, BGB or cisplatin combos (AID 1671456).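 Further: cells exposed to compound for four days; 0% = vehicle DMSO and 100% = killing by high DMSO.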 The conditions noted are these: UWB1.289 ovarian carcinoma cells, stronger effect = higher value.
The nature of experiment [10]: LFS_MB_2R medulloblastoma cell growth inhibition, synergistic combos for chromothripsis tumors, cisplatin combos (AID 1671457).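 Further: cells exposed to compound for four days before readout.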 The conditions noted are these: LFS_MB_2R medulloblastoma cells, stronger effect = higher value.
Experiment [11] in a line: MDA-MB-436 breast carcinoma cell growth inhibition, synergistic combos for chromothripsis tumors, BGB or cisplatin combos (AID 1671458; call rule not given here;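 further: cells exposed for 96 hours; 0% = vehicle DMSO and 100% = killing by high DMSO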). The note with it: MDA-MB-436 breast carcinoma growth inhibition, drug combinations, stronger effect = higher value.
The nature of experiment [12]: UWB1.289_BRCA1 ovarian cancer growth, cell-based, BGB or cisplatin combinations (AID 1671459). The conditions noted are these: UWB1.289 BRCA1 ovarian carcinoma, drug combinations, stronger effect = higher value.
The nature of experiment [13]: human astrocyte viability loss, single and combined drugs, cytotoxicity control for chromothriptic childhood tumor combination screen, cell-based, BGB or cisplatin IC20 combos (AID 1671460).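 Further: cells exposed to compounds for 96 hours before viability readout; 0% = vehicle and 100% = killing control.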 The note with it: Human astrocytes, drug combinations, stronger effect = higher value.
Experiment [14] can be described thus: growth inhibition of BT084 medulloblastoma cells, cell-based, ICGC_MB145, cisplatin and BGB IC40 combos (AID 1671461).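 Further: cells exposed to drugs for 96 hours; 0% = vehicle DMSO and 100% = high DMSO full killing control.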 The conditions noted are these: drug combinations, stronger effect = higher value.
A short description of experiment [15]: growth inhibition of RCMB18 medulloblastoma cells, cell-based, cisplatin and BGB IC40 combos (AID 1671462).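 Further: cells exposed to compound for four days.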 The note with it: stronger effect = higher value.
The nature of experiment [16]: growth inhibition of CRL1545 osteosarcoma cells, cell-based, cisplatin and BGB IC20 combos (AID 1671464).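 Further: cells exposed to compound for 96 hours before readout; 0% = vehicle DMSO and 100% = high DMSO killing control.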 The conditions noted are these: stronger effect = higher value.
The subject of experiment [17] is Aerobactin synthetase IucA (Klebsiella pneumoniae). Briefly: IucA aerobactin synthetase inhibitors, biochemical, Tocris library, absorbance (AID 1345561; call rule not given here;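 further: 100% = enzyme without compound and 0% = no enzyme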). The note with it: purified IucA enzyme assay, absorbance (OD) read-out; stronger effect = lower value;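 tested at 8 µM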.
[18] abbreviates: measured here: combination with cisplatin, at 0.5 µM.
The mark [19] stands for this setting: measured here: combination with cisplatin, at 5 µM.

For the molecule `CO[C@@]1(NC(=O)Cc2cccs2)C(=O)N2C(C(=O)O)=C(COC(N)=O)CS[C@@H]21`, in experiment [1], the SMN1 luciferase ratio stood at 1.2, the SMN2/SMN1 luciferase ratio was 1.24 (active) and the SMN2 luciferase ratio worked out at 1.48.
Take `CC(N=C(NC#N)Nc1ccncc1)C(C)(C)C` (configuration not stated): in experiment [2], the fold fluorescence is 3.41 [at 203.8 µM] (inactive).
Take `CCN(CC)CCNC(=O)c1ccc(N)cc1`: the fold fluorescence in [2] was 4.18 [at 212.5 µM] (inactive).
`O=C(CCCN1CC=C(n2c(=O)[nH]c3ccccc32)CC1)c1ccc(F)cc1`: in experiment [3], the protection was 35% (active).
As for `CCCCNC(=O)NS(=O)(=O)c1ccc(C)cc1`, in experiment [2], the fold fluorescence was 3.24 [at 184.9 µM] (inactive).
In the case of `OCCN1CCN(CCCN2c3ccccc3Sc3ccc(Cl)cc32)CC1`, in experiment [4], the normalised LDH release turned out to be 0.608.
Consider `Cc1ccc(S(=O)(=O)NC(=O)NN2CCCCCC2)cc1`, for which the fold fluorescence in experiment [2] was 4.87 [at 160.6 µM] (inactive).
`Cn1c(=O)c2[nH]cnc2n(C)c1=O`: the inhibition is -21.9% (inactive) and -0.42% (inactive) and -31.4% (inactive) in [5] (at 0.5 µM); -26.4% and 1.86% and -7.92% in experiment [5] (measured here: combination with BGB IC40, at 0.05 µM); -14.9% and -0.619% and -31.4% in [5] (setting [18]); 8.09% and -20.9% and -28.9% in experiment [5] (setting [19]); 4.06% (inactive) and -19.4% (inactive) and 3.27% (inactive) in experiment [6] (at 0.5 µM); -3.78% and -35% and -47% in experiment [6] (measured here: with BGB IC20, at 0.5 µM). Moreover, the inhibition is -9.64% and -9.51% and -34.2% in [6] (measured here: with BGB IC20, at 5 µM); -5.37% and -29.8% and 44.7% in [6] (measured here: with cisplatin IC20, at 0.5 µM); -42.2% and 14.2% and 0.95% in [6] (measured here: with cisplatin IC20, at 5 µM); 4.95% and 14.1% and 12.1% in [6] (single agent, at 5 µM); -26.5% (inactive) and -30.1% (inactive) and -56.1% (inactive) in [7] (at 0.5 µM); -30.2% and -27.7% and -48.2% in experiment [7] (measured here: combination with BGB at IC20, at 0.5 µM). In addition, the inhibition is -14.9% and -28.7% and -88% in experiment [7] (measured here: combination with cisplatin at IC20, at 0.5 µM); -13.1% (inactive) and -5.07% (inactive) and -0.46% (inactive) in experiment [8] (at 0.5 µM); -12% and -8.62% and 8.13% in [8] (measured here: combo with BGB at IC20, at 0.5 µM); -20.1% and -3.43% and -7.86% in [8] (measured here: combo with cisplatin at IC20, at 0.5 µM); 4.45% (inactive) and -2.98% (inactive) and 2.06% (inactive) in experiment [9] (at 0.5 µM); -14.7% and -27.6% and -12% in [9] (measured here: inhibition with BGB combination, at 0.05 µM). Besides, the inhibition in experiment [9] (measured here: inhibition with cisplatin combination, at 0.05 µM) was -7.61% and -9.15% and -16.4%; in [10] (at 0.5 µM), -18.7% (inactive) and -17.5% (inactive) and -20.5% (inactive); in [10] (setting [18]), -25.2% and -14.1% and -19.4%; in [10] (setting [19]), -67.2% and -2.43% and -20.9%; in [11] (at 0.5 µM), -17.5% (inactive) and -19.5% (inactive) and -13.6% (inactive); in [11] (measured here: BGB combination, at 0.5 µM), -12% and -14.3% and -17.1%. The inhibition is -13.2% and -18.8% and -9.87% in experiment [11] (measured here: BGB combination, at 5 µM); -40.2% and -33.9% and -18.2% in experiment [11] (measured here: cisplatin combination, at 0.5 µM); -36.3% and -17.6% and -0.817% in experiment [11] (measured here: cisplatin combination, at 5 µM); -19.8% and 16.6% and -0.184% in experiment [12] (BGB combination, concentration series, at 5 µM); -1.02% (inactive) and -1.86% (inactive) and -8.23% (inactive) in experiment [12] (at 0.5 µM); 10.1% and 4.75% and 18.9% in experiment [12] (cisplatin combination, concentration series, at 5 µM). Further, the inhibition is 0.61% (inactive) and -3.23% (inactive) and 6.04% (inactive) in experiment [13] (at 0.5 µM); -5.91% and -4.46% and 10.7% in [13] (measured here: combo with BGB IC20, at 0.5 µM); -10.6% and -12% and 4.82% in [13] (measured here: combo with cisplatin IC20, at 0.5 µM); -52.1% (inactive) and -29.3% (inactive) and -9.65% (inactive) in [14] (at 0.5 µM); -24.1% and -32.5% and -4.44% in [14] (cisplatin combination, at 0.5 µM); -14.9% and -47.9% and -47.4% in experiment [14] (cisplatin combination, at 5 µM). Moreover, the inhibition in experiment [14] (measured here: BGB IC40 combination 0.05 uM, at 0.05 µM) is -3.16% and -19.9% and 10.3%; in experiment [14] (single agent, at 5 µM), -10.6% and -25.6% and -15.2%; in experiment [15] (at 0.5 µM), -12.3% (inactive) and -7.91% (inactive) and -23.8% (inactive); in [15] (cisplatin combo, at 5 µM), -18.4% and 16.4% and 3.76%; in experiment [15] (measured here: BGB IC40 combination, at 0.05 µM), -15.1% and -0.46% and -14.9%; in [15] (setting [18]) it was 5.37% and -0.222% and -34.5%. Moreover, the inhibition in experiment [15] (single agent, at 5 µM) was -20% and -29.1% and -26.4%; in experiment [16] (at 0.5 µM) it was 2.86% (inactive) and -13.9% (inactive) and -23% (inactive); in [16] (measured here: with BGB IC20 combination, at 0.5 µM), 6.54% and -1.14% and 25.3%; in [16] (measured here: with cisplatin IC20 combination, at 0.5 µM), -1.22% and -20.4% and -47.1%; in experiment [16] (single agent, at 0.05 µM), 6.84% and 45.8% and 6.98%; in [16] (single agent, at 5 µM), 18.7% and 15.6% and -12.3%.
Consider `COc1ccc([C@@H]2Sc3ccccc3N(CCN(C)C)C(=O)[C@@H]2OC(C)=O)cc1`, for which the remaining activity in experiment [17] is 113% (inactive).
`CCCCCCCCCCC[C@@H](C[C@@H]1OC(=O)[C@H]1CCCCCC)OC(=O)[C@H](CC(C)C)NC=O`: the remaining activity in experiment [17] was 84.7% (inactive).
Regarding `CC[C@H](C)C(=O)O[C@H]1C[C@H](O)C=C2C=C[C@H](C)[C@H](CC[C@@H](O)C[C@@H](O)CC(=O)O)[C@H]21`, in experiment [17], the remaining activity was 123% (inactive).
Still for that read-out and setting: for `CC(C)(C)NC[C@H](O)COc1nsnc1N1CCOCC1` the value was 95.7% (inactive).
In the case of `COc1ccccc1N1CCN(CCCNc2cc(=O)n(C)c(=O)n2C)CC1`, the remaining activity in experiment [17] is 103% (inactive).

As a reminder, the inhibition is the change of the read-out against control, counted positive when it falls. As a reminder, the remaining activity is the signal under treatment as a percentage of the control signal.
